Results as given in PubChem BioAssay (NCATS).
Several values for one entry are separate records, joined by “and”; a condition that tells them apart may be missing. Equal entries are not always repeated. Records with an inconclusive call do not appear. Activity calls are given as the source filed them. Calls come from the whole dose curve; as a rule, active = well fitted curve in the direction sought with a large enough effect; inconclusive = small, poorly fitted or top-dose-only effect, or another doubt; inactive = no such curve, though single readings can be large; an effect the other way counts as inactive or inconclusive.

Legend:
[1] = target: Cytochrome P450 3A7 (Homo sapiens) (UniProt P24462); experiment: Cytochrome P450 family 3 subfamily A member 7 (CYP3A7) small molecule antagonists: luciferase biochemical qHTS assay (AID 1963596); note: % is set by controls: 0 for no effect and ±100 for the full control effect; nearly all actives have a fitted effect of over 40% in size
Cytochrome P450 3A7 (Homo sapiens), sequence (P24462 whole entry, looked up): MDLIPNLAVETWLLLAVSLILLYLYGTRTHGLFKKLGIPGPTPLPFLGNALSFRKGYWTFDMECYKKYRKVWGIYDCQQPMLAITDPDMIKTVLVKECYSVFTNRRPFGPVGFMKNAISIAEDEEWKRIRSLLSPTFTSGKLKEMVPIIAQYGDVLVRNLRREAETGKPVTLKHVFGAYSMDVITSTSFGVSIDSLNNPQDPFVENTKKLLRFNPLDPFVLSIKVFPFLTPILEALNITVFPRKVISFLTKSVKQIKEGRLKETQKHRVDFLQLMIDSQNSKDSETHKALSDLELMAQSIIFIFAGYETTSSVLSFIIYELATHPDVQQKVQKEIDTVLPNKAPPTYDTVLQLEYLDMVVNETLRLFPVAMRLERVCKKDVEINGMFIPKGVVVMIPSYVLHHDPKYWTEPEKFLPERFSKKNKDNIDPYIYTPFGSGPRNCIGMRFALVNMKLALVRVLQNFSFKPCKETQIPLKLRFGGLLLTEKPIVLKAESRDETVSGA
Summary of the method: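 In this luminescent screen, enzyme and proluciferin substrate meet test compound for 10 min before NADPH regeneration solution drives a 1 h room-temperature reaction; detection reagent halts turnover and luminescence is read 20 min later.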

[2] = Viability qHTS for spleen associated tyrosine kinase inhibitor (SYKi) naive MV4-11 cells (AID 1963823); note: nearly all actives have a fitted effect of over 40% in size; note: potency is the fitted concentration of half-maximal effect
Summary of the method: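 Seeding of 500 SYKi-naive MV4-11 cells per well onto pre-dispensed compounds preceded a 72 hr incubation at 37 C. Luminescent CellTiter-Glo signal, read after 10 min at room temperature, reflected viable cells.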

[3] = Viability qHTS for spleen associated tyrosine kinase inhibitor (SYKi) drug resistant MV4-11 cells (AID 1963824); note: nearly all actives have a fitted effect of over 35% in size; note: potency is the fitted concentration of half-maximal effect
Summary of the method: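 CellTiter-Glo luminescence, read 10 min after reagent addition, reports viability after a 72 hr compound exposure. Cells are an MV4-11 line made resistant to SYK inhibition, seeded at 500 per well onto compound-containing plates.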

[4] = Cellular viability qHTS for adrenocortical cancer (ACC) cell line SW-13 (AID 1963989); settings: SW-13 ACC cells viability, CellTiter-Glo, 48 h; activity (max response): hits give low values; note: nearly all actives have a fitted effect of over 65% in size; note: potency is the fitted concentration of half-maximal effect;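 for activity (max response): cells grown in serum-free medium with ITS supplement; % is set by controls: 0 for no effect and ±100 for the full control effect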
Summary of the method: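 Viability was read as CellTiter-Glo luminescence after 48 h compound treatment (up to 46 uM final) of SW-13 cells grown serum-free; titration curves were fit with a four-parameter logistic model to give IC50 and efficacy.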

[5] = Cellular viability qHTS for adrenocortical cancer (ACC) cell line NCI-H295R (AID 1963990); note: nearly all actives have a fitted effect of over 60% in size; note: potency is the fitted concentration of half-maximal effect;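 for activity change, negative = viability loss: 0% = DMSO only wells and -100% = full killing with cytotoxic reference compound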
Summary of the method: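 CellTiter-Glo ATP luminescence, read 48 h after compound addition, measured viability of NCI-H295R adrenocortical cells grown serum-free with ITS. Final concentrations spanned up to 46 uM. Data normalized to DMSO and doxorubicin, fitted for IC50 and maximal response.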

CC[N+](C)(C)c1cccc(O)c1
inactive: Potency [1] | Potency [2] | Potency [3] | activity (max response) [4] 8.29% | Potency [5]

C[N+]1(C)CCC(=C(c2ccccc2)c2ccccc2)CC1
inactive: Potency [1] | Potency [2] | Potency [3] | activity (max response) [4] -4.49% | Potency [5]

CC(O)CCCCn1c(=O)c2c(ncn2C)n(C)c1=O (stereo not given)
inactive: Potency [1] | Potency [2] | Potency [3] | activity (max response) [4] 7.24% | Potency [5]

C=CCc1ccc(O)c(OC)c1
inactive: Potency [1] | Potency [2] | Potency [3] | activity (max response) [4] 6.59% | Potency [5]

C[C@H]1NCc2cc(-c3ccc4c(=O)c(C(=O)O)cn(C5CC5)c4c3OC(F)F)ccc21
inactive: Potency [1] | Potency [2] | Potency [3] | activity (max response) [4] -8.27% | Potency [5]

CC(=O)NCCCS(=O)(=O)O
inactive: Potency [1] | Potency [2] | Potency [3] | activity (max response) [4] 5.88% | Potency [5]

C=CCN1CCc2nc(N)sc2CC1
inactive: Potency [1] | Potency [2] | Potency [3] | activity (max response) [4] 1.2% | Potency [5]

Cc1cccc(C)c1OCC(C)N (stereo not given)
inactive: Potency [1] | Potency [2] | Potency [3] | activity (max response) [4] 2.1% | Potency [5]

COC(=O)c1cc(Cl)c(NC(C)=O)cc1OC
inactive: Potency [1] | Potency [2] | Potency [3] | activity (max response) [4] 11.7% | Potency [5]

CC(=O)N(CC(O)CN(C(C)=O)c1c(I)c(C(=O)NCC(O)CO)c(I)c(C(=O)NCC(O)CO)c1I)c1c(I)c(C(=O)NCC(O)CO)c(I)c(C(=O)NCC(O)CO)c1I (stereo not given)
inactive: Potency [1] | Potency [2] | Potency [3] | activity (max response) [4] 14.1% | Potency [5]

CC(=O)Nc1ncc([N+](=O)[O-])s1
inactive: Potency [1] | Potency [2] | Potency [3] | activity (max response) [4] 10.5% | Potency [5]

N[C@@H](CSSC[C@H](N)C(=O)O)C(=O)O
inactive: activity change, negative = inhibition [1] 0.172% [at 0.91 µM] | viability (% of control) [2] 68.4% [at 0.588 µM] | viability, % of control [3] 76.8% [at 0.588 µM] | activity (max response) [4] 5.04% | activity change, negative = viability loss [5] -0.603% [at 0.587 µM]

CCN(CC)CCNC(=O)c1ccc(N)cc1
inactive: Potency [1] | Potency [2] | Potency [3] | activity (max response) [4] 13% | Potency [5]

CCOc1ccc(NC(C)=O)cc1
inactive: Potency [1] | Potency [2] | Potency [3] | activity (max response) [4] -8.62% | Potency [5]

O=C(O)/C=C/c1ccc(Cn2ccnc2)cc1
inactive: Potency [1] | Potency [2] | Potency [3] | activity (max response) [4] 7.34% and 4.34% | Potency [5]

NC(=O)C1(N2CCCCC2)CCN(CCCC(=O)c2ccc(F)cc2)CC1
inactive: Potency [1] | Potency [2] | Potency [3] | activity (max response) [4] 1.85% | Potency [5]

O=C(O)c1ccc(S(=O)(=O)N(Cl)Cl)cc1
inactive: Potency [1] | Potency [2] | Potency [3] | activity (max response) [4] 9.06% | Potency [5]

C[N+]1(C)[C@@H]2CC(OC(=O)[C@H](CO)c3ccccc3)C[C@H]1[C@@H]1O[C@@H]12 (stereo not given in full)
inactive: Potency [1] | Potency [2] | Potency [3] | activity (max response) [4] 8.81% and 11.1% | Potency [5]

Cc1cc(NS(=O)(=O)c2ccc(N)cc2)nc(C)n1
inactive: Potency [1] | Potency [2] | Potency [3] | activity (max response) [4] 9.61% | Potency [5]

Oc1ccc(Cl)c2cccnc12
inactive: Potency [1] | Potency [2] | Potency [3] | activity (max response) [4] 4.85% | Potency [5]

O=C1CC(c2ccc(Cl)cc2)CC(=O)N1
inactive: Potency [1] | Potency [2] | Potency [3] | activity (max response) [4] 13.6% | Potency [5]

CC(C)(C)NCC(O)COc1cccc2c1C[C@H](O)[C@H](O)C2 (stereo not given in full)
inactive: Potency [1] | Potency [2] | Potency [3] | activity (max response) [4] 9.63% | Potency [5]

CCCc1c2oc(C(=O)O)cc(=O)c2cc2c(=O)cc(C(=O)O)n(CC)c12
inactive: Potency [1] | Potency [2] | Potency [3] | activity (max response) [4] -2.58% | Potency [5]

O=C(c1ccccc1)C(O)c1ccccc1 (stereo not given)
inactive: Potency [1] | Potency [2] | Potency [3] | activity (max response) [4] 11.7% | Potency [5]

C[C@H]1O[C@@H](O[C@H]2[C@@H](O)C[C@H](O[C@H]3[C@@H](O)C[C@H](O[C@H]4CC[C@@]5(C)[C@H](CC[C@@H]6[C@@H]5C[C@@H](O)[C@]5(C)[C@@H](C7=CC(=O)OC7)CC[C@]65O)C4)O[C@@H]3C)O[C@@H]2C)C[C@H](O)[C@@H]1O
active: Potency [2] 103 nM and 118 nM | Potency [3] 58 nM and 118 nM | Potency [4] 70.8 nM | Potency [5] 126 nM
inactive: Potency [1]

OCc1ccccn1
inactive: Potency [1] | Potency [2] | Potency [3] | activity (max response) [4] -4.99% | Potency [5]

CCCCCCCCCCCCCCCCCC(=O)OCC(O)CO (stereo not given)
inactive: Potency [1] | Potency [2] | Potency [3] | activity (max response) [4] 5.37% | Potency [5]
